What all share (format): functional
The subject of test [1] is Plasmodium falciparum. Put plainly: GSK_TCMDC: Inhibition of Plasmodium falciparum 3D7 in whole red blood cells, using parasite LDH activity as an index of growth. Test compounds present at 2uM.
In test [2] the test system is Plasmodium falciparum. In words: GSK_TCMDC: Inhibition of Plasmodium falciparum Dd2 in whole red blood cells, using parasite LDH activity as an index of growth. Test compounds present at 2uM.
The next test relates to HepG2. Put plainly: GSK_TCMDC: Percent inhibition of human HepG2 cell line. Test compounds present at 10uM.

The structures appear in SMILES notation.

Data on 31 molecules can be found in ChEMBL document CHEMBL1157539, “Thousands of chemical starting points for antimalarial lead identification” (Nature, 2010).

In the case of `Cc1ccc(C)c(S(=O)(=O)NCC2CCN(Cc3ccc(O)cc3)CC2)c1.O=C(O)C(F)(F)F`, the values for the Inhibition in the test with Plasmodium falciparum [1], in the test with Plasmodium falciparum [2] and in the test with HepG2 were 87%, 57% and 16%, respectively.

As to `CC(C)COc1ccc(Cl)cc1Cc1ccc(-c2nc3cc(CCN(C)C)ccc3[nH]2)o1.Cl`, the Inhibition in the test with Plasmodium falciparum [1] was determined as 92%; in the test on Plasmodium falciparum [2], 7%; with HepG2 it was 10%.

As to `CCCCCCOc1ccc(N2C(N)=NC(N)=NC2(C)C)cc1.Cl`, the Inhibition is 98% with Plasmodium falciparum [1], 0% with Plasmodium falciparum [2] and 5% in the test on HepG2.

For the molecule `Cc1ccccc1N1CCN(c2ccc(C(=O)Nc3ccccc3)cc2)CC1`, the Inhibition is given as 89% with Plasmodium falciparum [1], 91% with Plasmodium falciparum [2] and 22% with HepG2.

For `Cc1cc(NC(=O)Nc2cccc(N(C)C)c2)c2ccccc2n1`, the Inhibition in the test on Plasmodium falciparum [1] came out at 97%; in the test with Plasmodium falciparum [2], 95%; in the test with HepG2, 0%.

`Cl.O=C(/C=C/c1ccc(Cl)c(Cl)c1)N1CCC(CN2CCC(c3c[nH]c4ncccc34)CC2)CC1`: the values for the Inhibition in the test on Plasmodium falciparum [1], in the test on Plasmodium falciparum [2] and with HepG2 were 84%, 20% and 38%, respectively.

Regarding `COc1ccccc1CNc1ncc(-c2ccsc2)c(-c2nccs2)n1`, the Inhibition came out at 91% with Plasmodium falciparum [1], 84% in the test with Plasmodium falciparum [2] and 14% with HepG2.

In the case of `NC(=O)c1ccc(NC(=O)CN(Cc2ccc(Cl)cc2)S(=O)(=O)c2ccccc2)cc1`, the results for the Inhibition in the test on Plasmodium falciparum [1], in the test on Plasmodium falciparum [2] and in the test with HepG2 were 90%, 75% and 2%, respectively.

Take `O=C(Nc1ccc(-c2ccc(-c3nc4cc(C(F)(F)F)ccc4[nH]3)cc2)cc1)Nc1ccc(F)c(F)c1F`: the Inhibition in the test with Plasmodium falciparum [1] amounted to 99%; with Plasmodium falciparum [2], 100%; in the test with HepG2, 39%.

For `Cc1ccc(NC(=O)C2CCC2)cc1-c1ccc(C(=O)NCC2CC2)cc1`, the results for the Inhibition in the test on Plasmodium falciparum [1], in the test on Plasmodium falciparum [2] and in the test on HepG2 were 98%, 3% and 13%, respectively.

Regarding `CCCN(CCC)C(=O)c1cc(C(=O)N[C@@H](Cc2ccccc2)[C@H](O)CNC(C)(C)c2cccc(C(F)(F)F)c2)cc(N2CCCCS2(=O)=O)c1`, the Inhibition with Plasmodium falciparum [1] is reported as 99%; in the test with Plasmodium falciparum [2] it was 98%; in the test on HepG2, 19%.

`CN(Cc1ccc(NC(=O)NC2CCN(C(=O)/C=C/c3ccc(Cl)c(Cl)c3)CC2)cc1)C1CCOCC1`: the Inhibition was 96% in the test with Plasmodium falciparum [1], 14% in the test with Plasmodium falciparum [2] and 9% in the test on HepG2.

As to `Br.CC1(C)NC(=N)NC(=N)N1OCC=Cc1ccccc1`, the Inhibition in the test with Plasmodium falciparum [1] worked out at 94%; in the test on Plasmodium falciparum [2] it was 96%; in the test with HepG2, 62%.

On to `Cc1ccc(Oc2ccc(NC(=O)CNc3ccccc3N3CCCC3=O)cc2)cc1`, for which the Inhibition is 98% with Plasmodium falciparum [1], 97% with Plasmodium falciparum [2] and 14% in the test on HepG2.

Take `FC(F)(F)c1cccc(Nc2nc(-c3ccccc3)nc3ncccc23)c1`: the figures for the Inhibition in the test on Plasmodium falciparum [1], with Plasmodium falciparum [2] and in the test with HepG2 were 97%, 97% and 17%, respectively.

Regarding `CCCC(C)N(Cc1ccc(C(C)(C)C)cc1)C(=O)c1cccc(C#N)c1` (stereo not drawn), the Inhibition is recorded as 86% in the test with Plasmodium falciparum [1], 45% with Plasmodium falciparum [2] and 14% with HepG2.

Take `CC(CCc1ccccc1)NCC(O)c1cccc([N+](=O)[O-])c1` (stereo not drawn): the Inhibition was determined as 97% in the test on Plasmodium falciparum [1], 98% with Plasmodium falciparum [2] and 0% with HepG2.

As for `CCCCCN1CCCC(NS(=O)(=O)c2cccc(C(=O)Nc3cccc(C(F)(F)F)c3)c2)C1.O=C(O)C(F)(F)F` (stereo not drawn), the figures for the Inhibition in the test with Plasmodium falciparum [1], in the test with Plasmodium falciparum [2] and in the test on HepG2 were 86%, 5% and 22%, respectively.

On to `COc1ccc(NC(=O)CCNc2cc(C)nc(NCCc3ccc(F)cc3)n2)cc1.O=C(O)C(F)(F)F`, for which the Inhibition in the test on Plasmodium falciparum [1] came to 98%; in the test on Plasmodium falciparum [2], 3%; in the test with HepG2 it was 27%.

On to `CCN(CC)CC(O)CNc1c2ccc([N+](=O)[O-])cc2nc2cc(OC)c(OC)cc12.Cl` (stereo not drawn), for which the Inhibition with Plasmodium falciparum [1] amounted to 100%; with Plasmodium falciparum [2] it was 100%; in the test with HepG2 it was 78%.

`CCOc1cc(C(=O)NC2CCN(Cc3ccccc3)C2)ccc1-c1nc2cc(Cl)ccc2[nH]1` (stereo not drawn): the results for the Inhibition in the test on Plasmodium falciparum [1], in the test on Plasmodium falciparum [2] and in the test with HepG2 were 98%, 60% and 7%, respectively.

Consider `c1ccc(CCNc2nc(NCC(c3ccccc3)c3ccccc3)c3nc[nH]c3n2)cc1`, for which the Inhibition came out at 100% in the test with Plasmodium falciparum [1], 95% in the test with Plasmodium falciparum [2] and 9% in the test with HepG2.

`COc1cccc2c(NN=Cc3cccc(F)c3)ccnc12`: the Inhibition with Plasmodium falciparum [1] is 99%; in the test on Plasmodium falciparum [2], 44%; in the test on HepG2, 12%.

Consider `N#Cc1ccc(-c2ccc(C(=O)NCCCCN3CCC(c4ccc5c(c4OCc4ccccn4)CCCC5)CC3)cc2)cc1`, for which the Inhibition with Plasmodium falciparum [1] is recorded as 96%; in the test on Plasmodium falciparum [2], 39%; in the test on HepG2, 37%.

Consider `O=C(NC1CCN(Cc2ccsc2)CC1)c1ccc(-c2cccc(C(F)(F)F)c2)s1.O=C(O)C(F)(F)F`, for which the Inhibition came to 88% in the test on Plasmodium falciparum [1], 3% in the test with Plasmodium falciparum [2] and 48% in the test on HepG2.

Regarding `O=C(Nc1ccc(C(F)(F)F)cc1)Nc1cccc([N+](=O)[O-])c1`, the Inhibition with Plasmodium falciparum [1] amounted to 100%; in the test with Plasmodium falciparum [2] it was 98%; in the test on HepG2, 20%.

As to `Cc1cccc(-c2nn(-c3ccccc3)cc2C(=O)Nc2nnc(C)o2)c1`, the Inhibition in the test on Plasmodium falciparum [1] is listed as 84%; in the test with Plasmodium falciparum [2], 63%; in the test with HepG2, 38%.

As for `CCCCNC(=O)[C@H](Cc1ccccc1)NC(=O)c1ccc(O)c(-c2ccc(Cl)c(Cl)c2)c1`, the Inhibition with Plasmodium falciparum [1] is 98%; in the test with Plasmodium falciparum [2], 97%; with HepG2, 0%.

With `COc1ccc(CNCc2ccc(-c3cccc(-c4nc5cc(F)ccc5[nH]4)c3)cc2)cc1.O=C(O)C(F)(F)F`, the figures for the Inhibition with Plasmodium falciparum [1], with Plasmodium falciparum [2] and in the test with HepG2 were 100%, 94% and 33%, respectively.

For `Cc1ccc(NC(=O)c2ccc(CN3CCCN(Cc4cccc(O)c4)CC3)cc2)cc1F.O=C(O)C(F)(F)F`, the figures for the Inhibition with Plasmodium falciparum [1], with Plasmodium falciparum [2] and in the test with HepG2 were 97%, 31% and 48%, respectively.

`O=[N+]([O-])c1cccc(C=NNc2nc(=Nc3ccccc3)[nH]c(=Nc3ccccc3)[nH]2)c1`: the Inhibition in the test with Plasmodium falciparum [1] turned out to be 99%; in the test with Plasmodium falciparum [2] it was 55%; in the test on HepG2 it was 10%.

By Inhibition is commonly meant the share of the control response that was lost under treatment. Low readings indicate little suppression, high ones strong suppression.
